The source of these data is the OligoGym collection.
Note: reference of the scale not given here.

The first experiment addresses FUT7. The experiment can be described thus: pooled miR-30 sensor sort-seq; sequence = guide strand. To be noted: shRNA.
For TCGGTGAACAGTCGCACGCGGA, the sensor-assay potency score (higher = more potent) is -1.48.
The sequence ATAGGGCACAAAGATGTCCGAG yielded a sensor-assay potency score (higher = more potent) of -0.929.
On the same count and under the same terms, the value for TTGATTTCGACACCCAGCCCTT was -1.26; that for TTGGCACTCAGGTGGCAGCGGG was -1.03.
On the same count and under the same terms, the value for TCTCCGTAATGTAGTCGCGGTG was -1.48; that for AACAGTCGCACGCGGAGCCTGT was -1.06; that for TATCGGCTCTCATTCATGCCAG was -0.795.
Same read-out and setting: under TTGAAGATGCCTCGGAGGTGGC stands -0.867; under TCAAGGTCCTCATAGACTTGGC, -0.439.
For the sequence TAGCGGTCACAGATGGCACAGA, the sensor-assay potency score (higher = more potent) is -0.787.
The same measure, in the same setting: under TCCTCATAGACTTGGCTGCGGG stands -1.76; under TTGCGCCAGAATTTCTCCGTAA, -0.526.
TGTCGCTGGGCAGCTCTGGGGG registered a sensor-assay potency score (higher = more potent) of -1.3.
In turn, TTCTCCGTAATGTAGTCGCGGT came in with a sensor-assay potency score (higher = more potent) of -0.562.
The same measure, in the same setting: under TCAAAGGACAGGTAGAAGCGGT stands 0.117; under TTGGTATCGGCTCTCATTCATG, -1.57.
Still for that read-out and setting: under TAATGTAGTCGCGGTGCTGAGA stands -0.815; under AAAGATGTCCGAGTCGCGCCGG, -0.517.
The same measure, in the same setting: the value for TCATCCACATGCACGAAGGCGT was -0.506.
For the sequence TAGGGCACAAAGATGTCCGAGT, the sensor-assay potency score (higher = more potent) is -0.24.
The sequence TTTCTCCGTAATGTAGTCGCGG came in with a sensor-assay potency score (higher = more potent) of -0.338.
The same measure, in the same setting: the value for AAAGTCATCCACATGCACGAAG was -0.891; that for AAGATGTCCGAGTCGCGCCGGT was -0.72; that for TCACAGATGGCACAGAAACGTT was -1.59.

For another experiment, the target named is FXN. The experiment is described as above. The note with it: shRNA.
In turn, ATCAAATAGACACTCTGCTTTT had a sensor-assay potency score (higher = more potent) of -1.04.
The same measure, in the same setting: under AAAGGAGACATCATAGTCCTCA stands 0.0111; under TTTAGTGAGCTCTGCGGCCAGC, -1.33.
With TTGTTGATCACATAGGTTCCTA, the sensor-assay potency score (higher = more potent) turned out to be 0.0276.
Still for that read-out and setting: under ATTCATCAAATAGACACTCTGC stands 0.393; under TTTTTGACATTCCAAATCTGGT, -1.15.
The sequence TCTGCTAAAGAGTCCAGCGTTT came in with a sensor-assay potency score (higher = more potent) of -0.618.
On the same count and under the same terms, under TTGACAGTTAAGACACCACTCC stands -0.462.
TGCTTGTTGATCACATAGGTTC gave a sensor-assay potency score (higher = more potent) of -0.833.
TGGTCTCATCTAGAGAGCCTGG displayed a sensor-assay potency score (higher = more potent) of -1.32.
The same measure, in the same setting: under TCTGCTAGTCTTTCATAGGTGG stands 0.437; under TAAGGCTTTAGTGAGCTCTGCG, 0.283.
On the same count and under the same terms, under TAGGTGGTCTCATCTAGAGAGC stands -1.48; under TGTTGATCACATAGGTTCCTAG, -0.584.
On the same count and under the same terms, the value for TTGCTTGTTTGGCGTCTGCTTG was -0.812.
